# Hits are enriched below; roughly 2.5% of the tested compounds scored in any of these assays.
# POLH inh: qHTS for Inhibitors of Polymerase Eta; recombinant Pol eta, fluorescent DNA replication assay; Potency, µM (series often up to 114 µM), most hits filed as inhibitors; 390,000 compounds, 1.2% hits; AID 588591, 2011
# Target sequence (Q9Y253 whole entry, looked up): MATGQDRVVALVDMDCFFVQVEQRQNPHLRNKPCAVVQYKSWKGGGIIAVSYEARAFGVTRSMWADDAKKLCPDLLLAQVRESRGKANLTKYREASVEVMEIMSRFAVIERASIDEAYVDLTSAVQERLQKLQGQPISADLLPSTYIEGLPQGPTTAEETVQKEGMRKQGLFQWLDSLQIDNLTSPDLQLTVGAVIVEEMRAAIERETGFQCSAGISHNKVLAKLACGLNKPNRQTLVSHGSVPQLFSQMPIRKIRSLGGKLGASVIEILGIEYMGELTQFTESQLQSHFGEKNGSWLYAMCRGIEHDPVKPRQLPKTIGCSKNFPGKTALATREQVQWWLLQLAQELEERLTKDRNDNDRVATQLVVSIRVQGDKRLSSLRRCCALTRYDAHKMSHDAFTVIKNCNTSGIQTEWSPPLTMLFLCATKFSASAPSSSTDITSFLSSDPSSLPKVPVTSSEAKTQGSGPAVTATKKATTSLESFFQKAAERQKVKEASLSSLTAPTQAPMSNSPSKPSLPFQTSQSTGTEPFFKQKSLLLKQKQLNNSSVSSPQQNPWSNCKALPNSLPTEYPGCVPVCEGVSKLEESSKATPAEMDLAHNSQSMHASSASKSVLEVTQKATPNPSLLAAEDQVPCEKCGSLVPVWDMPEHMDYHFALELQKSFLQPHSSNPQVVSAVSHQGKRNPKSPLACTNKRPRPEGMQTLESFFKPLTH
#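 Pol eta at 10 nM preincubated with compounds 15 min at room temperature; reaction started with fluorescent substrate (50 nM final) and read kinetically at 0 and 10 min.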
# POLK inh: qHTS for Inhibitors of Polymerase Kappa; DNA polymerase kappa (Homo sapiens), Q9UBT6; purified Pol kappa, fluorescent DNA synthesis assay, 10 min; Potency, µM (top dose mostly 107 µM), hits mostly inhibitors; 400,000 compounds, 0.53% hits; AID 588579, 2011
#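 Here, compound and 10 nM enzyme are combined for 15 min at room temperature; adding 50 nM substrate (final) starts DNA synthesis, tracked by fluorescence at 0 and 10 min against buffer-only wells.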
# POLI inh: qHTS for Inhibitors of Polymerase Iota | 390,000 compounds, 1% hits | Potency, µM (series often up to 115 µM), most hits filed as inhibitors | Pol iota fluorescent replication assay, 10 min | DNA polymerase iota (Homo sapiens), Q9UNA4 | AID 588590, 2011
#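 Pol iota at 10 nM preincubated 15 min with compounds at room temperature; reaction started with fluorescent substrate, 50 nM final. Fluorescence read kinetically at 0 and 10 min; buffer-only wells as negative control.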
# POLB inh: qHTS Assay for Inhibitors of DNA Polymerase Beta | Pol beta primer extension/strand displacement, fluorescence kinetic | Potency, µM (series often up to 114 µM), usual class: inhibitors | 340,000 compounds, 1.3% hits
#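 Kinetic readout of DNA synthesis with strand displacement by Pol beta. Compound and 10 nM enzyme sit 15 min at room temperature; 50 nM substrate starts the reaction, read immediately and at 10 min.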
# L3MBTL1 inh: qHTS Assay for the Inhibitors of L3MBTL1; Lethal(3)malignant brain tumor-like protein 1 (Homo sapiens), Q9Y468; AlphaScreen L3MBTL1–H3K9me1 peptide binding; Potency, µM (top dose mostly 57.1 µM), most hits filed as inhibitors; 230,000 compounds, 0.66% hits; note: nearly all actives have a fitted effect of over 60% in size
#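 First, the protein-peptide complex forms for 30 min at room temperature (L3MBTL1 50 nM, biotinylated H3K9me1 peptide 75 nM). Next, compounds are pin-transferred and incubated 30 min. Finally, AlphaScreen beads are added and read after 30 min.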
# APEX1 inh: qHTS Assay for Inhibitors of the Human Apurinic/apyrimidinic Endonuclease 1 (APE1); recombinant APE1, TAMRA/BHQ-2 abasic DNA cleavage fluorescence; Potency, µM (top dose mostly 65.8 µM), actives largely listed as inhibitors; 350,000 compounds, 0.35% hits; note: nearly all actives have a fitted effect of over 55% in size
#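 Incision of a quenched TAMRA/BHQ-2 THF abasic-site duplex (50 nM) by 0.75 nM APE1, after 15 min compound preincubation, measured as fluorescence increase over three 60 s reads. Values normalized to buffer, DMSO and NSC13755 control wells.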
# A number is an active result; 0 = inactive; ? = inconclusive; - = no result given; [ ] = dose if it differs, or a comment. Calls come from the whole dose curve; as a rule, active = well fitted curve in the direction sought with a large enough effect; inconclusive = small, poorly fitted or top-dose-only effect, or another doubt; inactive = no such curve, though single readings can be large; an effect the other way counts as inactive or inconclusive.
SMILES,POLH inh,POLK inh,POLI inh,POLB inh,L3MBTL1 inh,APEX1 inh
Cc1ccc(N2CCN(C(=O)c3cc(-c4ccc(F)cc4)[nH]c3C)CC2C)cc1 (configuration not stated),0,0,0,0,-,0
O=[N+]([O-])c1cc2c(c3cccnc13)COCO2,10µM,0,39.8µM,-,-,-
CCC(=O)OCC(=O)[C@@]1(OC(=O)CC)[C@H](C)C[C@H]2[C@H]3[C@H]([C@@H](O)C[C@@]21C)[C@@]1(C)C=CC(=O)C=C1C[C@H]3Cl,-,-,-,-,-,0
O=C(CCOc1ccccc1)Nc1ccnn1C1CCN(C(=O)CCC(F)(F)F)CC1,0,0,0,0,-,0
CCC[n+]1c(/C=C/c2c(OC)cc(OC)cc2OC)ccc2ccccc21,-,0,?,-,-,-
O=[N+]([O-])c1cc([N+](=O)[O-])c2nonc2c1Nc1ccc(O)cc1,0,0,2.5µM,0,0,0
COc1ccc(-c2csc(NC(=O)CSc3nc(C)nc4sc(C(=O)O)c(C)c34)n2)cc1,22µM,32µM,?,7.1µM,0,0
COc1ccc(CC2=CC(=O)c3ccccc3C2=O)cc1,?,0,10µM,0,?,0
O=C(CSc1nc2c(c(=O)[nH]1)CCC2)Nc1cccc(O)c1,-,0,0,0,-,-
COc1ccc(CCNC(=O)CCCn2nc(C)c3sc4ccccc4c3c2=O)cc1OC,0,0,0,35µM,-,-
CC[n+]1c(/C=C2\Sc3ccccc3N2C)ccc2cccc(C)c21,?,0,?,28µM,0,0
CCc1ccc2oc(-c3cccc(NC(=O)c4cc5ccccc5o4)c3)nc2c1,0,0,0,0,-,-
Cc1[nH][nH]c(=O)c1C(c1c(C)[nH][nH]c1=O)c1cn(Cc2ccc(Cl)c(Cl)c2)c2ccccc12,?,0,2.51µM,0,?,0
Cc1c(Br)ccc(NC(=O)Cn2nc(-c3cccs3)ccc2=O)c1C,0,0,50µM,18µM,-,0
O=C1/C(=C/c2cccnc2)SC(=S)N1NS(=O)(=O)c1ccccc1,0,0,0,0,-,0
Nc1nc(-c2ccccn2)nc(N)c1Cc1ccccc1F,0,0,0,0,4µM,0
COc1ccc(OC)c(NC(=O)N2CCC3(CC2)Oc2ccccc2C(=O)N3Cc2ccccc2F)c1,-,0,0,0,-,-
O=C(Nc1n[nH]c(C(F)(F)F)n1)C1CC1,0,0,0,?,0,0
Cc1sc(C(C2C(=O)CC(C)(C)CC2=O)C2C(=O)CC(C)(C)CC2=O)cc1[N+](=O)[O-],0,0,16µM,0,0,0
C[n+]1c2n(c3ccccc31)N=C(c1ccc(Br)cc1)CS2,0,0,25µM,0,0,0
O=C(c1ccccc1)c1ccc(-n2cnnc2)c([N+](=O)[O-])c1,0,0,0,0,-,0
O=C(O)CCCn1cc(NC(=O)COc2ccccc2)cn1,0,0,?,0,-,0
COc1ccc(C2=NN(C(=O)CSc3nc4ncc(Cl)cc4[nH]3)C(c3ccco3)C2)cc1 (configuration not stated),0,89µM,45µM,0,0,0
O=C(Nc1nnc(SCc2ccccn2)s1)C1CC(=O)N(c2ccc(F)cc2)C1 (configuration not stated),25µM,0,?,?,-,0
O=C(Nc1cccs1)Nc1cc(C(F)(F)F)ccc1Cl,-,0,0,0,-,-
SMILES,POLH inh,POLK inh,POLI inh,POLB inh,L3MBTL1 inh,APEX1 inh
CCOC(=O)N1CCN(C2=C(NS(=O)(=O)c3ccc(NC(C)=O)cc3)C(=O)c3ccccc3C2=O)CC1,0,0,6.3µM,?,-,0
Cn1c(N)c(C(=O)CSc2nnc(-c3c[nH]c4ccccc34)n2C2CC2)c(=O)[nH]c1=O,?,0,40µM,-,0,?
Cc1nc2ccc(NC(=S)NCCCO)cc2nc1C,?,0,17.8µM,0,0,0
COc1ccc(NC(=O)c2ccc3c(c2)C(=O)N(Cc2ccncc2)C3=O)cc1S(N)(=O)=O,?,0,32µM,-,0,0
CCN(CC)CCCN1C=C2C(=O)C(C)(OC(=O)c3cccs3)C(=O)C=C2C=C1CCCC(=O)OC (configuration not stated),-,-,-,-,-,0[12.4 µM]
Cc1ccc(/C=C2/C(=O)ON=C2c2ccccc2)o1,35µM,22µM,4µM,0,0,0
CCN1CCN(C2=C(NS(=O)(=O)c3ccc(NC(C)=O)cc3)C(=O)c3ccccc3C2=O)CC1,0,0,0,0,-,0
COc1ccc(S(=O)(=O)CC(=O)c2cc3cccc(C)c3oc2=O)cc1,50µM,0,?,?,-,0
Cc1ccc(OCC(=O)NNC(=O)c2cc3ccccc3o2)cc1,0,0,0,?,0,0
O=c1c2ccccc2nc2sc(Nc3cccc4ccccc34)nn12,-,-,-,-,-,0
COc1ccc2ccccc2c1C1CC(=O)N2CN(C3CCCCC3)CSC2=C1C#N (configuration not stated),?,0,?,89µM,0,0
C=CCc1ccccc1OCCSc1nc(-c2ccccc2F)nc2cc(=O)[nH]n12,?,0,?,10µM,-,-
COC(=O)/C=C/c1ccccc1S(=O)(=O)NC(C)C,-,0,0,-,-,-
O=C(CSC1=NC(=O)C(c2ccccc2)C(=O)N1)Nc1ccccc1Cl (configuration not stated),0,0,0,0,-,0
CCOc1cc(/C=C2/C(=O)ON=C2C)cc(Br)c1O,?,0,0,0,-,0
COc1ccc(-[n+]2c(C)cc(/C=C3\Sc4ccccc4N3C)cc2C)cc1,0,0,0,35µM,0,0
CN=c1scc(-c2ccc(F)cc2)n1/N=C/c1ccc(O)c(O)c1,?,0,?,5µM,-,?
O=C(CCc1cn(Cc2ccccc2F)c2ccccc12)NCc1ccc(Cl)cc1,0,0,0,0,-,-
C[C@H]1CN([C@@H](C)CO)C(=O)CCCn2nncc2CO[C@H]1CN(C)C(=O)c1ccncc1,0,-,-,-,-,-
CC(=O)Nc1ccc2c(c1)Cc1cc(N3C(=O)C=CC3=O)ccc1-2,0,0,?,-,-,-
CCC(Cc1ccccc1)NC(=O)CCS(=O)(=O)c1cc2c(cc1Cl)NC(=O)CO2 (configuration not stated),0,0,0,0,-,-
O=c1c2ccccc2nc(SCc2cc(=O)n3ccsc3n2)n1CCCO,-,-,-,32µM,-,0
COc1ccc(NC(=O)c2cnc(SC)n2-c2ccc(F)cc2)c(OC)c1,0,0,0,0,-,0
COc1ccc(Cl)cc1NC(=O)c1ncn(-c2ccccc2)n1,0,0,0,?,-,-
Cc1[nH]c2ccccc2c1N=Nc1cccc(C(=O)O)c1,0,0,0,0,0,0
Cn1cc(C(=O)N/N=C/C2=C(N3CCOCC3)C(=C/c3ccc([N+](=O)[O-])cc3)/CC2)ccc1=O,?,0,50µM,-,-,-
O=C1/C(=C/c2ccco2)SC(=S)N1CCC(=O)N1CCCCC1CCO (configuration not stated),22.4µM,0,0,?,-,0
COc1cc2nc(N3CCN(C)CC3)nc(NC3CC3)c2cc1OC,-,0,0,-,-,-
COC1=C(Nc2ccc(C)cc2)C(=O)c2ccccc2C1=O,0,0,?,?,15.8µM,?
